Experiments:
Settings in all cases: concentration: 1 μM, replicates: in singlicate; n = 1
[1] = tested on: T1, RSK2(Kin.Dom.1-N-terminal)
T1 construct: gene RPS6KA3

[2] = tested on: T2, RSK2(Kin.Dom.2-C-terminal)
T2 construct: gene RPS6KA3

[3] = tested on: T3, RSK3(Kin.Dom.1-N-terminal)
T3 construct: gene RPS6KA2

[4] = tested on: T4, RSK3(Kin.Dom.2-C-terminal)
T4 construct: gene RPS6KA2

[5] = tested on: T5, RSK4(Kin.Dom.1-N-terminal)
T5 construct: gene RPS6KA6

[6] = tested on: T6, RSK4(Kin.Dom.2-C-terminal)
T6 construct: gene RPS6KA6

S6K1 = tested on: S6K1
SBK1 = tested on: SBK1
SGK2 = tested on: SGK2
SGK3 = tested on: SGK3
SGK = tested on: SGK
SIK2 = tested on: SIK2
SIK = tested on: SIK
SLK = tested on: SLK
SNARK = tested on: T7, SNARK
T7 construct: gene NUAK2

SNRK = tested on: SNRK
SRC = tested on: SRC
SRMS = tested on: SRMS
SRPK1 = tested on: SRPK1
SRPK2 = tested on: SRPK2
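Note: KINOMEscan kinase panel screen.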

Row | Compound | %Inh [1] [%] | %Inh [2] [%] | %Inh [3] [%] | %Inh [4] [%] | %Inh [5] [%] | %Inh [6] [%] | %Inh (S6K1) [%] | %Inh (SBK1) [%] | %Inh (SGK2) [%] | %Inh (SGK3) [%] | %Inh (SGK) [%] | %Inh (SIK2) [%] | %Inh (SIK) [%] | %Inh (SLK) [%] | %Inh (SNARK) [%] | %Inh (SNRK) [%] | %Inh (SRC) [%] | %Inh (SRMS) [%] | %Inh (SRPK1) [%] | %Inh (SRPK2) [%]
1 | CCCCCc1nc2c(N)ncnc2n1CCCCC [SKF-97255] | 32 | 0 | 0 | 7 | 20 | 0 | 13 | 0 | 0 | 0 | 0 | 1 | 8 | 8 | 0 | 0 | 14 | 25 | 0 | 11
2 | Fc1ccc(-c2ncn(CCCN3CCOCC3)c2-c2ccccn2)cc1 [SB-211742] | 0 | 49 | 0 | 35 | 0 | 0 | 0 | 0 | 0 | 0 | 0 | 0 | 11 | 23 | 0 | 0 | 0 | 0 | 0 | 60
3 | COc1ccc(Nc2nccc(N3CCC(NC(=O)Nc4cc(C)ccc4C)C3)n2)cc1 (stereo not drawn) [GSK1379741] | 0 | 0 | 18 | 0 | 0 | 0 | 11 | 0 | 0 | 0 | 0 | 0 | 0 | 0 | 0 | 0 | 0 | 0 | 27 | 0
4 | Fc1ccc(-c2ncn(CCCN3CCOCC3)c2-c2cccnc2)cc1 [SB-211743] | 34 | 0 | 0 | 27 | 20 | 0 | 0 | 1 | 0 | 0 | 39 | 5 | 0 | 25 | 0 | 0 | 0 | 27 | 0 | 0
5 | O=c1cc(N2CCOCC2)nc2n(Cc3cccc(F)c3)ccn12 [GSK2297430] | 0 | 0 | 14 | 0 | 0 | 6 | 0 | 6 | 0 | 0 | 0 | 2 | 4 | 18 | 0 | 0 | 12 | 0 | 23 | 0
6 | O=c1cc(N2CCOCC2)nc2n(Cc3cccc(C(F)(F)F)c3)ccn12 [GSK2297543] | 16 | 6 | 0 | 6 | 0 | 13 | 0 | 37 | 0 | 5 | 0 | 0 | 0 | 18 | 0 | 0 | 0 | 0 | 24 | 0
7 | Cc1c2ccc(N(C)c3ccnc(Nc4cccc(S(N)(=O)=O)c4)n3)cc2nn1Cc1ccccc1.Cl.Cl [GW787226] | 18 | 0 | 0 | 0 | 6 | 0 | 65 | 0 | 0 | 0 | 0 | 42 | 72 | 66 | 0 | 0 | 94.7 | 67 | 7 | 0
8 | CN1c2ccc(CNc3ccc(F)cc3)cc2-c2c(cnn2C)S1(=O)=O | 23 | 41 | 3 | 8 | 5 | 0 | 0 | 0 | 100 | 0 | 0 | 0 | 0 | 0 | 0 | 0 | 0 | 0 | 0 | 21
9 | N#Cc1c(N2CCOCC2)sc(-c2ccn[nH]2)c1-c1ccc(Cl)cc1 | 9 | 0 | 13 | 2 | 2 | 10 | 7 | 35 | 23 | 8 | 23 | 4 | 13 | 17 | 5 | 12 | 0 | 0 | 0 | 0
10 | Cc1cccc(Cn2ccn3c(=O)cc(N4CCOCC4)nc23)c1 [GSK2297542] | 11 | 33 | 19 | 44 | 0 | 42 | 6 | 26 | 1 | 0 | 0 | 0 | 3 | 22 | 3 | 0 | 24 | 11 | 11 | 0
11 | COc1ccc(S(=O)(=O)NC2CCN(c3cc(C)nc(Nc4cccc(C#N)c4)n3)CC2)cc1.O=C(O)C(F)(F)F [GSK1653539] | 0 | 0 | 1 | 0 | 0 | 21 | 0 | 0 | 0 | 4 | 0 | 0 | 0 | 8 | 0 | 0 | 0 | 0 | 0 | 0
12 | COc1cc(Nc2nccc(N3CCC(NC(=O)c4cccc(NC(C)=O)c4)C3)n2)cc(OC)c1OC (stereo not drawn) [GSK1379754] | 3 | 22 | 26 | 0 | 1 | 0 | 10 | 9 | 0 | 0 | 0 | 12 | 10 | 32 | 57 | 0 | 25 | 0 | 61 | 0
13 | Cc1cccc(-c2nc(Nc3ccc4ncsc4c3)c3ccccc3n2)n1 [GW867588] | 8 | 0 | 0 | 9 | 6 | 8 | 0 | 19 | 0 | 0 | 5 | 0 | 10 | 7 | 6 | 0 | 7 | 8 | 0 | 0
14 | COc1ccc(CNC(=O)NC2CCN(c3ccnc(Nc4ccc(OC)cc4)n3)C2)cc1 (stereo not drawn) [GSK1379727] | 7 | 0 | 0 | 0 | 0 | 21 | 2 | 3 | 0 | 0 | 25 | 0 | 1 | 0 | 0 | 0 | 0 | 5 | 43 | 35
15 | COC(=O)Nc1nc2cc(Oc3ccc(NC(=O)Nc4cc(F)ccc4F)cc3)ccc2[nH]1.Cl [GW701424] | 5 | 1 | 8 | 13 | 0 | 18 | 2 | 6 | 0 | 12 | 2 | 0 | 0 | 9 | 0 | 0 | 0 | 0 | 0 | 29

Source: article PMC5540273 (PLoS ONE, 2017)
